This is an account of results in PubChem BioAssay (NCI).

“And” between values parts separate entries of the source, which are not always exact repeats. Equal entries are not always repeated. About 79,000 compounds went through this panel and 15% of them were active in at least one assay; those are over-represented in the sample as a whole. Some compounds were tested as several samples or in several runs, with calls that do not always agree. The source made the active and inactive calls. No stated cut-off is given here; in the data, active means growth inhibition above about 70%; inactive means the rest.

One experiment is described as follows: NCI Yeast Anticancer Drug Screen. Data for the bub3 strain (AID 167). Particulars: S. cerevisiae bub3 mutant strain, at 5.0 µM (retest, dose inferred, filed as 0.5), stronger effect = higher value. The gist of the method: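 In this screen, a yeast mutant lacking normal mitotic checkpoint function is challenged with compound. Relative growth versus vehicle gives the inhibition value.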
Turning to `CNC(=O)OCc1c(COC(=O)NC)c(C)n(-c2ccc(Cl)c(Cl)c2)c1C`, the growth inhibition was 8% (inactive). Turning to `COc1ccc2nc(N/N=C/c3sccc3C)cc(C)c2c1`, the growth inhibition was 96% (active). For `CCCCCCCCCCCC[N+](C)(C)Cc1ccccc1` (tested in a mixture with another compound), the growth inhibition is 93% (active) and 76% (active). The same measure, in the same setting: as for `CC(C)c1ccc(O)c(=O)cc1`, the figure is 0% (inactive) and -1% (inactive) and -5% (inactive); as for `O=C(O)/C=C\C(=O)NNc1ccc(Br)cc1`, 3% (inactive); as for `S=c1[nH]nc(Cc2ccccc2)c(=S)[nH]1`, 46% (inactive). On the same count and under the same terms, with `COc1ccc2nc3cccc([N+](=O)[O-])c3c(NCCCO)c2c1` the figure was 16% (inactive); with `CCN(CC)CCSc1c2ccccc2nc2cc(NCC(=O)Nc3ccccc3-c3ccccc3NC(=O)CNc3ccc4c(SCCN(CC)CC)c5ccccc5nc4c3)ccc12`, 27% (inactive). In the case of `Cc1ccc(N(C=O)c2c([N+](=O)[O-])cc([N+](=O)[O-])c3c2=[N+]([O-])CN=3)cc1`, the growth inhibition was 38% (inactive). As to `Nc1ccccc1SSc1ccccc1N`, the growth inhibition was 87% (active) and 13% (inactive) and 89% (active). On to `COc1ccc(C(=O)OCCc2ccccc2)cc1`, for which the growth inhibition was 20% (inactive). As to `COc1ccc(C(=O)NCCN(C)C)c2nc3ccccc3cc12`, the growth inhibition is 22% (inactive).

Consider `NCC(O)CSCc1ccc(Cl)cc1` (stereo not drawn), for which the growth inhibition is -13% (inactive). As for `O=c1[nH]c(=O)n(CCCO)cc1F`, the growth inhibition was 20% (inactive). The same measure, in the same setting: as for `CCCCCCCCCCCC[N+](C)(C)C`, the figure is 14% (inactive) and 9% (inactive) and 18% (inactive); as for `COc1ccc(/C(=N/O)c2ccccc2C2=Nc3ccccc3C(NCc3ccccc3)O2)cc1C` (stereo not drawn), 15% (inactive); as for `CCCC(=O)OC(OC(=O)CCC)c1ccc([N+](=O)[O-])o1`, 2% (inactive). Consider `O=C(/C(=C/c1ccccc1)CBr)c1ccccc1`, for which the growth inhibition was 22% (inactive).

As to `O=C(Cc1ccccc1F)NC1=C(Cl)C(=O)c2ccccc2C1=O`, the growth inhibition is -6% (inactive). For the compound `Cc1cccc(N2CCN(C(=O)/C(=C/c3ccccc3)NC(=O)c3ccccc3)CC2)c1`, the growth inhibition was -41% (inactive).

As to `OCC(O)C(O)C(O)C(O)c1nc2ccccc2[nH]1` (stereo not drawn), the growth inhibition is 6% (inactive) and -5% (inactive).

In the case of `c1cc(Nc2ccc3c(c2)OCO3)c2cc(C3CCCCC3)ccc2n1`, the growth inhibition is 10% (inactive).

Consider `Cc1ccc2nc(N/N=C/c3ccc(C)s3)cc(C)c2c1`, for which the growth inhibition is 7% (inactive).

In the case of `COc1cc(NCCCCCNC(C)C)c2ncccc2c1Cl`, the growth inhibition is 6% (inactive).

For the compound `COc1cccc2c1C(=O)c1c(O)c3c(c(O)c1C2=O)CC(O)(C(=O)CO)CC3OC1CC(N)C(O)C(C)O1` (stereo not drawn), the growth inhibition was 10% (inactive) and 15% (inactive) and 18% (inactive). In the case of `COc1ccc2cc(CN3CCC(C4CCN(Cc5ccc6cc(OC)ccc6c5)CC4)CC3)ccc2c1`, the growth inhibition was 19% (inactive). Take `CC(=O)O/N=C/c1c2ccccc2cc2ccccc12`: the growth inhibition is 58% (inactive). For the compound `CC[C@@]1(OC(=O)CN(C)C)C(=O)OCc2c1cc1n(c2=O)Cc2cc3ccccc3nc2-1`, the growth inhibition was -3% (inactive).

As to `CC1(C)CC(=O)C(C(CC(c2ccccc2)c2cc3c(cc2O)OCO3)C2=C(O)CC(C)(C)CC2=O)=C(O)C1` (stereo not drawn), the growth inhibition is 74% (active). Turning to `CCCCCCC(CCl)c1sc(-c2csc(CCNC(=O)OC(C)(C)C)n2)nc1C(=O)OC` (stereo not drawn), the growth inhibition is -21% (inactive).

Take `CCOC(=O)C1=C(C)NC(C)=C(C(=O)OCC)C1c1cccc([N+](=O)[O-])c1`: the growth inhibition is 29% (inactive). Consider `COc1nc(N)c(N=CC(OC(C)=O)C(OC(C)=O)C(COC(C)=O)OC(C)=O)c(=O)n1C` (stereo not drawn), for which the growth inhibition is 10% (inactive) and 11% (inactive) and 13% (inactive).

Turning to `Cc1ccc2c(/C=C/c3ccc(N(C)C)cc3)ccnc2c1C`, the growth inhibition is 43% (inactive). As for `Cc1cc(SC#N)ccc1O`, the growth inhibition was 15% (inactive) and 2% (inactive) and 13% (inactive). As for `O=C1C(Br)=CC(Br)(Br)C=C1Br`, the growth inhibition is 21% (inactive).

Still in this experiment, the particulars now being: S. cerevisiae bub3 mutant strain, at 11.0 µM, stronger effect = higher value.
On to `CNC(=O)OCc1c(COC(=O)NC)c(C)n(-c2ccc(Cl)c(Cl)c2)c1C`, for which the growth inhibition was -21% (inactive).

Turning to `COc1ccc2nc(N/N=C/c3sccc3C)cc(C)c2c1`, the growth inhibition is 38% (inactive).

On to `O=C(O)/C=C\C(=O)NNc1ccc(Br)cc1`, for which the growth inhibition was 99% (active). Regarding `S=c1[nH]nc(Cc2ccccc2)c(=S)[nH]1`, the growth inhibition was 51% (inactive). Regarding `COc1ccc2nc3cccc([N+](=O)[O-])c3c(NCCCO)c2c1`, the growth inhibition was 87% (active). As to `CCN(CC)CCSc1c2ccccc2nc2cc(NCC(=O)Nc3ccccc3-c3ccccc3NC(=O)CNc3ccc4c(SCCN(CC)CC)c5ccccc5nc4c3)ccc12`, the growth inhibition was 31% (inactive). Still for that read-out and setting: with `Cc1ccc(N(C=O)c2c([N+](=O)[O-])cc([N+](=O)[O-])c3c2=[N+]([O-])CN=3)cc1` the figure was 19% (inactive); with `COc1ccc(C(=O)OCCc2ccccc2)cc1`, 16% (inactive); with `COc1ccc(C(=O)NCCN(C)C)c2nc3ccccc3cc12`, 9% (inactive). For `NCC(O)CSCc1ccc(Cl)cc1` (stereo not drawn), the growth inhibition was 1% (inactive). Take `CN(C)/N=N/c1nc[nH]c1C(N)=O`: the growth inhibition is -2% (inactive). In the case of `O=c1[nH]c(=O)n(CCCO)cc1F`, the growth inhibition was -22% (inactive). Take `COc1ccc(/C(=N/O)c2ccccc2C2=Nc3ccccc3C(NCc3ccccc3)O2)cc1C` (stereo not drawn): the growth inhibition was 4% (inactive). Consider `CCCC(=O)OC(OC(=O)CCC)c1ccc([N+](=O)[O-])o1`, for which the growth inhibition is -4% (inactive). Take `O=C(/C(=C/c1ccccc1)CBr)c1ccccc1`: the growth inhibition is 54% (inactive). In the case of `O=C(Cc1ccccc1F)NC1=C(Cl)C(=O)c2ccccc2C1=O`, the growth inhibition was 27% (inactive). Same read-out and setting: as for `Cc1cccc(N2CCN(C(=O)/C(=C/c3ccccc3)NC(=O)c3ccccc3)CC2)c1`, the figure is 5% (inactive); as for `c1cc(Nc2ccc3c(c2)OCO3)c2cc(C3CCCCC3)ccc2n1`, -2% (inactive). On the same count and under the same terms, as for `Cc1ccc2nc(N/N=C/c3ccc(C)s3)cc(C)c2c1`, the figure is 15% (inactive). For the compound `COc1cc(NCCCCCNC(C)C)c2ncccc2c1Cl`, the growth inhibition is 3% (inactive). The same measure, in the same setting: as for `COc1ccc2cc(CN3CCC(C4CCN(Cc5ccc6cc(OC)ccc6c5)CC4)CC3)ccc2c1`, the figure is -28% (inactive). On to `CC(=O)O/N=C/c1c2ccccc2cc2ccccc12`, for which the growth inhibition is 26% (inactive). Regarding `CC[C@@]1(OC(=O)CN(C)C)C(=O)OCc2c1cc1n(c2=O)Cc2cc3ccccc3nc2-1`, the growth inhibition was 41% (inactive).

`CC1(C)CC(=O)C(C(CC(c2ccccc2)c2cc3c(cc2O)OCO3)C2=C(O)CC(C)(C)CC2=O)=C(O)C1` (stereo not drawn): the growth inhibition is -6% (inactive).

Turning to `CCCCCCC(CCl)c1sc(-c2csc(CCNC(=O)OC(C)(C)C)n2)nc1C(=O)OC` (stereo not drawn), the growth inhibition is 2% (inactive).

Consider `CCOC(=O)C1=C(C)NC(C)=C(C(=O)OCC)C1c1cccc([N+](=O)[O-])c1`, for which the growth inhibition was 4% (inactive). For `Cc1ccc2c(/C=C/c3ccc(N(C)C)cc3)ccnc2c1C`, the growth inhibition was 28% (inactive). Consider `O=C1C(Br)=CC(Br)(Br)C=C1Br`, for which the growth inhibition was 7% (inactive).
